Results filed as inconclusive are left out. The source made the active and inactive calls. Unless noted, calls come from the whole dose curve; as a rule, active = well fitted curve in the direction sought with a large enough effect; inconclusive = small, poorly fitted or top-dose-only effect, or another doubt; inactive = no such curve, though single readings can be large; an effect the other way counts as inactive or inconclusive.
What was measured:
[1] = Cytometric Cell-Based qHTS for Inhibitors of the mTORC1 Signaling Pathway in MEF (Tsc2-/-, p53-/-) Cells (AID 2660);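 note: Tsc2 and p53 null MEFs carrying empty vector with compound for 24 h; percent of cells above a phospho-rpS6 to PI ratio cutoff in each well; series mostly up to about 38 µM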
How it was run: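 Cells are plated, treated with compound for 24 hrs at 37 degree Celsius, then fixed, blocked and immunostained for phospho-rpS6 Ser235/236. Propidium iodide counterstain follows. Per-well % positive cells is derived from the PI-normalized phospho-S6 signal.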

[2] = High Content Imaging Cell-Based qHTS for Inhibitors of the mTORC1 Signaling Pathway in MEF (Tsc2-/-, p53-/-) Cells (AID 2666);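 note: percent of cells scored positive for phospho-rpS6 Ser235/236 immunostaining by imaging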
How it was run: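 Tsc2-/-, p53-/- MEFs (empty-vector stable) grown in DMEM + 10% FBS were exposed to compounds for 24 hrs at 37 degree Celsius, fixed, and stained with Alexa-488 anti-phospho-rpS6 Ser235/236 plus Hoechst. Imaging gave the percentage of positive cells per well.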

[3] = High Content Imaging Cell-Based qHTS for Inhibitors of the mTORC1 Signaling Pathway in MEF Cells (AID 2667);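 note: Tsc2-/- p53-/- MEFs stably re-expressing wild-type Tsc2 exposed 24 h; series mostly up to about 38 µM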
How it was run: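 Tsc2-/-, p53-/- MEFs stably re-expressing WT Tsc2, grown in DMEM + 10% FBS, were treated with compounds for 24 hrs at 37 degree Celsius, fixed, and stained with Alexa-488 phospho-rpS6 Ser235/236 antibody plus Hoechst; results given as % positive cells.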

[4] = Cytometry Cell-Based qHTS for Inhibitors of the mTORC1 Signaling Pathway in MEF cells (AID 2668);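 note: Tsc2-/- p53-/- mouse embryonic fibroblasts stably re-expressing wild-type Tsc2; percent cells positive for phospho-rpS6 Ser235/236 relative to propidium iodide stain; series mostly up to about 38 µM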
How it was run: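 In MEFs grown in DMEM + 10% FBS, a 24 hrs compound exposure preceded imaging of phospho-rpS6 Ser235/236 by laser-scanning cytometry.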

[5] = Validation screen for small molecules that induce DNA re-replication in MCF 10A normal breast cells (AID 463097); note: nearly all actives have a fitted effect of over 60% in size
How it was run: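 Following 48 hr compound incubation (37 C, 5% CO2), MCF 10A cells receive Hoechst for 40 min at 37 C. Nuclei are then scanned (excitation 405 nm, emission 500-530 nm) for total fluorescence intensity.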

[6] = target: Ubiquitin carboxyl-terminal hydrolase 2 (Homo sapiens) (UniProt O75604); experiment: qHTS Validation Assay for Inhibitors of Ubiquitin-specific Protease USP2a Using CHOP2 as the Reporter (AID 463106)
Chain of Ubiquitin carboxyl-terminal hydrolase 2 (Homo sapiens) (O75604 whole entry, looked up): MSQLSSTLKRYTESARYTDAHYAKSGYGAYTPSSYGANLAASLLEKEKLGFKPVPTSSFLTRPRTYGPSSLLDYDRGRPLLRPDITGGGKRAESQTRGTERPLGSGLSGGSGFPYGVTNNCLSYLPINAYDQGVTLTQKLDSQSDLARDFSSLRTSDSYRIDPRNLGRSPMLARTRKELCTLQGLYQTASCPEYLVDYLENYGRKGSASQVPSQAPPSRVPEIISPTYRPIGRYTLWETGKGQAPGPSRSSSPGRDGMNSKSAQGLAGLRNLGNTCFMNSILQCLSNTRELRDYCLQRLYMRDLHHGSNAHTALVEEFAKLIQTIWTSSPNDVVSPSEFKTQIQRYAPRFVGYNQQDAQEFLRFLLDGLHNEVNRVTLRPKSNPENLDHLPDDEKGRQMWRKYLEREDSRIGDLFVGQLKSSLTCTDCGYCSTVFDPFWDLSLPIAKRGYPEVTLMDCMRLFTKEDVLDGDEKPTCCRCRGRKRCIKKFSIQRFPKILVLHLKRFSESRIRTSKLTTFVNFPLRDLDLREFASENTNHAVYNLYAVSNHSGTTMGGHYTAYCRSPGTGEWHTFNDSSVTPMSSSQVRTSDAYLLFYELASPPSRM
How it was run: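 Readout was coupled fluorescence (Ex 485/Em 531 nm), read 60 min after adding 25 nM final Ub-CHOP2 and 25 nM reporter substrate. Beforehand, 10 nM final USP2 core had 30 min at RT with compound in pH 8.0 buffer. Curves were fitted after normalization to NEM and flagged for artifacts using time-zero reads.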

[7] = target: DNA polymerase III PolC-type (Bacillus subtilis (strain 168)) (UniProt P13267); experiment: qHTS Validation Assay for the Inhibitors of DNA Replication in Gram-Positive Bacteria (AID 485295);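 note: reconstituted holoenzyme with PolC plus beta clamp SSB and primase; PicoGreen fluorescence of double-stranded DNA made on primed circular M13 template; series mostly up to about 57 µM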
Chain of DNA polymerase III PolC-type (Bacillus subtilis (strain 168)) (P13267 whole entry, looked up): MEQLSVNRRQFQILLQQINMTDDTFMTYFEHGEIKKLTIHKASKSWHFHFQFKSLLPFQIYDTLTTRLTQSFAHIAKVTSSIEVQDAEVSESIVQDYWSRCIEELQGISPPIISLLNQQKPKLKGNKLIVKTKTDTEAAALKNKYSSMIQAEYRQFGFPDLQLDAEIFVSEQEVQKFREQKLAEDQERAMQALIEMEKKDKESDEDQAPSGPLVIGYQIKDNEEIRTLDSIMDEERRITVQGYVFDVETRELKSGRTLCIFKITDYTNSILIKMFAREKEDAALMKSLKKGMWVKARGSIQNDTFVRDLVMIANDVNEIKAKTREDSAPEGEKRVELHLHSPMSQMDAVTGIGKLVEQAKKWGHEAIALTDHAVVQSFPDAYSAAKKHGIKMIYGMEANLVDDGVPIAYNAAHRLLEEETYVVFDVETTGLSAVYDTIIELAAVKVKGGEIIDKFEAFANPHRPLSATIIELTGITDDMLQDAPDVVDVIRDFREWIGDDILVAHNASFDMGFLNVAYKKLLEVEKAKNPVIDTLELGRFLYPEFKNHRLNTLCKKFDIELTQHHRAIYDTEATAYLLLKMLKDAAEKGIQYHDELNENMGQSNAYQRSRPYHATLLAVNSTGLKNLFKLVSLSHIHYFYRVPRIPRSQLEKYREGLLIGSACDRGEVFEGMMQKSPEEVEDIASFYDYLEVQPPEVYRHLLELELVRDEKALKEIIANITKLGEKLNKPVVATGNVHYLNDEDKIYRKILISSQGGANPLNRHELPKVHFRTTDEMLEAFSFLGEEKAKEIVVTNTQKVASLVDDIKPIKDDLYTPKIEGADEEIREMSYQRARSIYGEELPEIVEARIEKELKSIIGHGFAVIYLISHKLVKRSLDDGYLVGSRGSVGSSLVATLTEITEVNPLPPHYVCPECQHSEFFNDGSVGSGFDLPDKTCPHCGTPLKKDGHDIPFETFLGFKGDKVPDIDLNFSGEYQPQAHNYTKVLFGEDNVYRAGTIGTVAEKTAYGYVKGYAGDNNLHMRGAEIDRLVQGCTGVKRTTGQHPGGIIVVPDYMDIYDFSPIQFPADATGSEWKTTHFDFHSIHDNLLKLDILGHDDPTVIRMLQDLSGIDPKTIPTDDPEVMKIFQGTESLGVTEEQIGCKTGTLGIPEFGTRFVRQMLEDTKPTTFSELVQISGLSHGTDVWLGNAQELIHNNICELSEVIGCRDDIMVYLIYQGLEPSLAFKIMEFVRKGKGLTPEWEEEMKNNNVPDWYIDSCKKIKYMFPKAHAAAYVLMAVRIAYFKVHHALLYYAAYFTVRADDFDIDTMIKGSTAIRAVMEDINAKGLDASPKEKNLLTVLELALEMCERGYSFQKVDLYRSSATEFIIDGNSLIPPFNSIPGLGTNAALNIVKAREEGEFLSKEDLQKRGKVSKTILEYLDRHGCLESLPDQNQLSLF
How it was run: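 Inhibition of DNA synthesis by the reconstituted PolC holoenzyme, monitored through PicoGreen staining of dsDNA formed from ssM13Gori, dNTPs and NTPs, with compound preincubation and room-temperature reaction.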

[8] = target: Tumor susceptibility gene 101 protein (Homo sapiens) (UniProt Q99816); experiment: qHTS Validation Assay for Iinhibitors of HIV-1 Budding by Blocking the Interaction of PTAP/TSG101 (AID 485342; calls by dose curve)
Chain of Tumor susceptibility gene 101 protein (Homo sapiens) (Q99816 whole entry, looked up, the tested form may be a part): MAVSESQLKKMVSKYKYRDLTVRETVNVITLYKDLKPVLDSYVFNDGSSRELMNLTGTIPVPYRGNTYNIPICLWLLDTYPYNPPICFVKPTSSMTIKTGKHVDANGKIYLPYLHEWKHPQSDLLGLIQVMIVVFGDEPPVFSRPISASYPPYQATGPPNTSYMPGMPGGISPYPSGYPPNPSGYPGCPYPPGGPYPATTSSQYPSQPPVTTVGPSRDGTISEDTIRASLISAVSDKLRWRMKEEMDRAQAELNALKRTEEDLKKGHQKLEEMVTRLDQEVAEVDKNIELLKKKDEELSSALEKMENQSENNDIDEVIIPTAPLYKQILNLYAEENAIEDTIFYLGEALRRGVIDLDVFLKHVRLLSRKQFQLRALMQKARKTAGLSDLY
How it was run: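 Compound wells held the Tsg101 binding domain (10 uM) and a FITC-conjugated PTAP peptide (50 nM) in buffer at pH 7.5 containing 0.15 M NaCl and 0.01% Tween 20; polarization was recorded after 20 min, r.t.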

[9] = qHTS Validation Assay to Find Inhibitors of Chronic Active B-Cell Receptor Signaling (AID 485345; active = well fitted curve in the direction sought with a large enough effect in the main read-out, with a control signal flat, not every such curve was filed as active)
How it was run: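 Read-out: ratio of filter-corrected green (IkappaBalpha fusion) to red (native) luciferase signal in doxycycline-induced TMD8 cells after 4 h at 37C. Titration spanned 46 uM–3 nM; Data were normalised to basal cells and 10 uM MG-132 wells.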

Measured: Potency

CC(C)C[C@H](NC(=O)[C@H](O)[C@H](N)Cc1ccccc1)C(=O)O
inactive: all assays above

N[C@@H](CS(=O)O)C(=O)O
inactive: all assays above

NCCCNCCCCNCCCN
inactive: all assays above

CCCn1c(=O)c2c(ncn2C)n(CCC)c1=O
inactive: all assays above

CCCN(CCc1ccccc1)C1CCc2c(O)cccc2C1 (stereo not drawn)
inactive: all assays above

NCCCCN=C(N)N
inactive: all assays above

O=c1onc2n1-c1cc(Br)ccc1OC2
inactive: all assays above

N[C@@H](Cc1c[nH]c2ccccc12)C(=O)O
inactive: all assays above

COc1cc(CC(=O)O)ccc1O
inactive: all assays above

O=C(O)C1=CCCNC1
inactive: all assays above

C[N+](C)(C)CC=O
inactive: all assays above

N[C@H](C(=O)O)[C@H]1C[C@@H]1C(=O)O
inactive: all assays above

OC[C@H]1NC[C@@H](O)[C@@H]1O
inactive: all assays above

NC1(C(=O)O)CCc2cc(C(=O)O)ccc21 (stereo not drawn)
inactive: all assays above

CCC(=O)N1CCN(C(=O)c2ccccc2)CC1
inactive: all assays above

N[C@@H](Cc1ccc(O)c(I)c1)C(=O)O
inactive: all assays above

NC(=O)c1ccccc1
inactive: all assays above

N=C(N)c1ccc(N)cc1
inactive: all assays above

Nn1nnc2ccccc21
inactive: all assays above

NC/C=C\C(=O)O
inactive: all assays above

CC(=O)/C(C)=N/O
inactive: all assays above

O=C(O)c1ccccc1Nc1ccccc1
inactive: all assays above

CCCn1c(=O)c2[nH]c(C3CCCC3)nc2n(CCC)c1=O
not listed: [5] | [8] | [9]
inactive: all other assays above

N=C(N)c1ccccc1
not listed: [7]
inactive: all other assays above

N[C@@H](CCC(=O)N[C@H](CSN=O)C(=O)NCC(=O)O)C(=O)O
not listed: [7]
inactive: all other assays above

Cc1ccccc1/C=C/C1=NCCN1
not listed: [5] | [9]
inactive: all other assays above

O=C1NC(=O)c2cc(Nc3ccccc3)c(Nc3ccccc3)cc21
not listed: [5] | [8] | [9]
inactive: all other assays above

NC1C=CC=C(C(=O)O)C1 (stereo not drawn)
not listed: [8]
inactive: all other assays above

Nc1ccc(N2C(=O)c3ccccc3C2=O)c(Cl)c1
inactive: all assays above

CCCCS(=N)(=O)CC[C@H](N)C(=O)O (stereo partly drawn)
not listed: [8]
inactive: all other assays above

CC(=O)O[C@H]1CC2(C)[C@@H](C[C@@H](O)[C@H]3[C@@]4(C)CC[C@@H](O)[C@@H](C)[C@@H]4CC[C@@]32C)C1=C(CCC=C(C)C)C(=O)O (stereo partly drawn)
not listed: [7]
inactive: all other assays above

NCCCCN
not listed: [7]
inactive: all other assays above

Cc1ccc2c(c1)C(N1CCN(C)CC1)=Nc1cccnc1N2
not listed: [7] | [9]
inactive: all other assays above

c1ccc(C(NCc2cccnc2)(c2ccccc2)c2ccccc2)cc1
not listed: [5] | [9]
inactive: all other assays above

NCC(O)(CS(=O)(=O)O)c1ccc(Cl)cc1 (stereo not drawn)
not listed: [8]
inactive: all other assays above

O=C(O)c1cc2cc(F)ccc2[nH]1
not listed: [8]
inactive: all other assays above

O=c1onc2cnc3ccccc3n12
inactive: [1] | [2] | [3] | [4] | [6]

CC1CCN=C(N)S1 (stereo not drawn)
not listed: [7]
inactive: all other assays above

CC(C)C[C@H](NC(=O)C1OC1C(=O)O)C(=O)NCCCCN=C(N)N (stereo partly drawn)
not listed: [6]
inactive: all other assays above

C=CC1(C)CC(=O)C2(O)C(C)(O1)C(OC(C)=O)C(O)C1C(C)(C)CCC(O)C12C (stereo not drawn)
not listed: [5] | [9]
inactive: all other assays above

CC(=O)NCCc1c[nH]c2ccc(O)cc12
inactive: all assays above

Oc1ccc(Cn2cc[nH]c2=S)cc1
not listed: [8]
inactive: all other assays above

CC(=O)NNC(=O)N1Cc2ccccc2Oc2ccc(Cl)cc21
not listed: [8]
inactive: all other assays above

C[C@H]1CC2C3CCC4=CC(=O)C=C[C@]4(C)[C@@]3(Cl)[C@@H](O)C[C@]2(C)[C@@]1(O)C(=O)CO (stereo partly drawn)
inactive: [1] | [2] | [3] | [4] | [6]

CNc1ncnc2c1ncn2[C@H]1C[C@H](OP(=O)(O)O)[C@@H](COP(=O)(O)O)O1
not listed: [7] | [9]
inactive: all other assays above

CO/N=C(\C(=O)N[C@@H]1C(=O)N2C(C(=O)O)=C(CSc3nc(=O)c(O)nn3C)CSC12)c1csc(N)n1 (stereo partly drawn)
not listed: [7]
inactive: all other assays above

COc1ccc(CCN(C)CCc2ccc(OC)c(OC)c2)cc1OC
inactive: all assays above

O=C(O)c1cc(=O)cc(C(=O)O)[nH]1
not listed: [8]
inactive: all other assays above

N=C(N)SCCc1cnc[nH]1
not listed: [7] | [8]
inactive: all other assays above

Nc1ncnc2c1ncn2C1CCCC1
not listed: [7]
inactive: all other assays above

CN[C@H](CC(=O)O)C(=O)O
not listed: [7]
inactive: all other assays above

CCCCCCCCCC[Si](C)(C)CCC(=O)NC(Cc1ccc(C)cc1)c1ccccc1 (stereo not drawn)
inactive: all assays above

O=[N+]([O-])c1cccc2c(Br)[nH]nc12
inactive: all assays above

c1ccc2c(c1)CC(N1CCN(c3cccc4c3OCCO4)CC1)C2
not listed: [7]
inactive: all other assays above

N[C@H](C(=O)O)c1cc(O)cc(O)c1
inactive: all assays above

O=C(O)/C=C/c1cnc[nH]1
not listed: [8]
inactive: all other assays above

NC(=O)CC[C@H](N)C(=O)O
not listed: [8]
inactive: all other assays above
